# Calls of active or inactive are those of the source. The calls were made as follows: active = hit-call score of the fitted dose curve at least 0.9, where 1 is the maximum; inactive = score below 0.9.
# How the values were obtained:
# [1] = ATG_CRE_CIS: Attagene CIS-FACTORIAL HepG2 Assay for human cAMP Responsive Element (CRE) binding protein 3 (AID 2282926); settings: HepG2 CRE cis-reporter, Attagene multiplexed mRNA; actives raise or lower the signal
# In short: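 Induced reporter mRNA from a CRE cis element, measured in HepG2 among many multiplexed units at 24 h. Detection used RT-PCR plus capillary electrophoresis of fluorescent fragments; DMSO served as negative control.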
# [2] = molecular target: CCAAT/enhancer-binding protein beta (Homo sapiens) (UniProt P17676); assay: ATG_C_EBP_CIS: Attagene CIS-FACTORIAL HepG2 Assay for human CCAAT/Enhancer Binding Protein (C/EBP) beta (AID 2282927); settings: HepG2 Attagene cis-factorial transcription factor reporter; actives raise or lower the signal
# CCAAT/enhancer-binding protein beta (Homo sapiens), sequence (P17676 whole entry, looked up, the tested form may be a part): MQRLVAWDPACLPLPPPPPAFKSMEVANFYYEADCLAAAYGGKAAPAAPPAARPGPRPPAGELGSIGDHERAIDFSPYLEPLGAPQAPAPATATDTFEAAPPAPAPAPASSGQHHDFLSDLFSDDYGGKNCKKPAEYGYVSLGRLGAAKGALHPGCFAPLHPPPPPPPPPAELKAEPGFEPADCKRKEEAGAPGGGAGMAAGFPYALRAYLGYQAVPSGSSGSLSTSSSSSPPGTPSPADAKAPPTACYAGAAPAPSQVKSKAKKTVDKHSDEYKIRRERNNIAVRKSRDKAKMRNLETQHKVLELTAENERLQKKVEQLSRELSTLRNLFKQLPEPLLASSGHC
# In short: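 Endogenous C/EBPb-driven reporter transcripts measured in transfected human HepG2 cells at 24 h via RT-PCR and capillary electrophoresis of labelled fragments. Activity fitted in both directions relative to DMSO baseline.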
# [3] = ATG_CMV_CIS: Attagene CIS-FACTORIAL HepG2 Assay for human CMV (Internal Marker) (AID 2282928); settings: HepG2 CMV promoter reporter, transcription factor profiling; actives raise or lower the signal;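 also: endpoint acts as a background internal control marker rather than a target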
# In short: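 Readout: fluorescent reporter cDNA fragments separated by capillary electrophoresis after RT-PCR and HpaI cut. Cells: HepG2 carrying transfected cis-promoter reporter constructs, dosed 24 h. Endpoint serves as background internal-marker control, fit bidirectionally versus DMSO.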
# [4] = ATG_DR4_LXR_CIS: Attagene CIS-FACTORIAL HepG2 Assay for human Liver X Receptor (LXR), DR4 submotif (AID 2282929); settings: HepG2 Attagene DR4 cis-reporter, mRNA transcription; actives raise or lower the signal
# In short: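 Total RNA from 24 h-treated, MRTU-transfected HepG2 cells underwent reverse transcription, PCR, fluorescent primer extension and restriction digestion before capillary electrophoresis. Both increases and decreases in reporter signal were fitted against DMSO.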
# [5] = molecular target: Aryl hydrocarbon receptor (Homo sapiens) (UniProt P35869); assay: ATG_Ahr_CIS: Attagene CIS-FACTORIAL HepG2 Assay for human Aryl Hydrocarbon Receptor (Ahr) (AID 2282930); settings: HepG2 AhR cis-factorial reporter transcription; actives raise or lower the signal
# Aryl hydrocarbon receptor (Homo sapiens), sequence (P35869 whole entry, looked up): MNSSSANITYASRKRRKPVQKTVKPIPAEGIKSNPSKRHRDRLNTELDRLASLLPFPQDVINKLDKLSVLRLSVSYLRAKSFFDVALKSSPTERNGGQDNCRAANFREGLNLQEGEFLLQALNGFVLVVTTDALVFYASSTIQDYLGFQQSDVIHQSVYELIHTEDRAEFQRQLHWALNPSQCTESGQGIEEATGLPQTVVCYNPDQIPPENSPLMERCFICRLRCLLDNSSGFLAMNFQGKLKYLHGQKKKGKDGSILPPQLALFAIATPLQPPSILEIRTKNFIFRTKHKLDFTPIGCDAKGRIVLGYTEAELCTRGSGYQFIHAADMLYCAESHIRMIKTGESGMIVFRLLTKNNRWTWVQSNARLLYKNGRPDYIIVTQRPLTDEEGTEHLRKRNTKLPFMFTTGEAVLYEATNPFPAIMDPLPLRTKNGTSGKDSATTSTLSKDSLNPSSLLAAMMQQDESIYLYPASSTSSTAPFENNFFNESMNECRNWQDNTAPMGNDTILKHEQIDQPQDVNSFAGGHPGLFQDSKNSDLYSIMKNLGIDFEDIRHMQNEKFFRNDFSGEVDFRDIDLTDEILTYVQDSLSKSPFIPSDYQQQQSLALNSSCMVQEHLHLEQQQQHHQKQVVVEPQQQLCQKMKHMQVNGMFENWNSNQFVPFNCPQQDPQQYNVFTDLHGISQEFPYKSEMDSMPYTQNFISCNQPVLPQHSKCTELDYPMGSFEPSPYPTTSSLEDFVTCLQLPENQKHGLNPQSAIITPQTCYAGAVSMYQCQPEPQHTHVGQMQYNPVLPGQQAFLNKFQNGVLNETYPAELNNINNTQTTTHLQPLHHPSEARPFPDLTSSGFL
# In short: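 Reporter mRNA levels, quantified by RT-PCR and fluorescent capillary electrophoresis, reflect endogenous AhR transcriptional activity in HepG2 cells carrying transfected cis-promoter reporter constructs. Readout at 24 h post-dose; gain or loss fitted against DMSO baseline.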
# [6] = ATG_AP_1_CIS: Attagene CIS-FACTORIAL HepG2 Assay for human Activator Protein 1 (AP-1) (AID 2282931); settings: HepG2 Attagene cis-factorial AP-1 reporter mRNA; actives raise or lower the signal
# In short: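 HepG2, transient cis-reporter transfection; 24 h; readout RT-PCR/CE fluorescence; DMSO baseline, gain and loss fitted.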
# [7] = ATG_AP_2_CIS: Attagene CIS-FACTORIAL HepG2 Assay for human Activator Protein 2 (AP-2) (AID 2282932); settings: HepG2 AP-2 cis-reporter, Attagene transcription factor profiling; actives raise or lower the signal
# In short: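 Transiently transfected HepG2 cells are exposed to chemical for 24 h. Reporter transcripts are then measured as fluorescence following RT-PCR and capillary separation, and gain- or loss-of-signal is fitted relative to DMSO.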
# [8] = ATG_BRE_CIS: Attagene CIS-FACTORIAL HepG2 Assay for human Bone Morphogenetic Protein (BMP) Response Element (BRE) (AID 2282933); settings: HepG2 BMP response element reporter, Attagene transcription factor profiling; actives raise or lower the signal
# In short: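 A HepG2 multiplex reporter system measured inducible reporter mRNA 24 h post-dosing. Detection: RT-PCR, 6-FAM primer extension, HpaI digestion, capillary electrophoresis. Activity fitted bidirectionally relative to DMSO.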
# [9] = molecular target: Transcription factor E2F1 (Homo sapiens) (UniProt Q01094); assay: ATG_E2F_CIS: Attagene CIS-FACTORIAL HepG2 Assay for human E2F Transcription Factor 1 (AID 2282935); settings: HepG2 Attagene cis-reporter, E2F reporter RNA transcripts; actives raise or lower the signal
# Transcription factor E2F1 (Homo sapiens), sequence (Q01094 whole entry, looked up): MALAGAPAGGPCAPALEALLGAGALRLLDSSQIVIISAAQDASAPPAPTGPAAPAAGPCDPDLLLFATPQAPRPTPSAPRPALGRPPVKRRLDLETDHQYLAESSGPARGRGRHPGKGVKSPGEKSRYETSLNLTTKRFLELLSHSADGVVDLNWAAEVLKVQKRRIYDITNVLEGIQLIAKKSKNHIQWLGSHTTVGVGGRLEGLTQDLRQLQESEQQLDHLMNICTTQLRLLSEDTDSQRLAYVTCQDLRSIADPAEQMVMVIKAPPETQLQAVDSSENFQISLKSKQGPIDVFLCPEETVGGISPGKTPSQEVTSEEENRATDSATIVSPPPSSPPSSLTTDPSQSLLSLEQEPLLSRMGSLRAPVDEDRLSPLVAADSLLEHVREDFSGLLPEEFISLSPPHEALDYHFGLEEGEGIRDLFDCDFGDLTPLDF
# In short: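 Fluorescent RT-PCR products, digested with HpaI for 2 h at 37 C, are separated by capillary electrophoresis. Source RNA comes from transfected HepG2 cultures treated for 24 h.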
SMILES,outcome [1],AC50 [2],AC50 [3],outcome [4],outcome [5],outcome [6],outcome [7],outcome [8],outcome [9],outcome [2],outcome [3],AC50 [5]
Cc1c(Cl)c(=O)oc2cc(O)ccc12,inactive,129 µM (active),63 µM (active),inactive,inactive,inactive,inactive,inactive,inactive,–,–,–
CC(C)(C)C(=O)c1ccccc1,inactive,–,–,inactive,inactive,inactive,inactive,inactive,inactive,inactive,inactive,–
CNC[C@H](O)c1cccc(O)c1,inactive,–,–,inactive,inactive,inactive,inactive,inactive,inactive,inactive,inactive,–
CCc1c(C)cc(N)c(CC)c1N,inactive,–,–,inactive,–,inactive,inactive,inactive,inactive,inactive,inactive,79.3 µM (active)
CC1(C)[C@H](C(=O)OCc2cccc(Oc3ccccc3)c2)[C@@H]1C=C(Cl)Cl,inactive,–,–,inactive,inactive,inactive,inactive,inactive,inactive,inactive,inactive,–
O=C1NC(=O)c2ccccc21,inactive,–,–,inactive,inactive,inactive,inactive,inactive,inactive,inactive,inactive,–
COC(=O)OC,inactive,–,–,inactive,inactive,inactive,inactive,inactive,inactive,inactive,inactive,–
CSc1nnc(C(C)(C)C)c(=O)[nH]1,inactive,–,–,inactive,inactive,inactive,inactive,inactive,inactive,inactive,inactive,–
O=C(O)CCCCC1CCSS1 (configuration not stated),inactive,–,–,inactive,inactive,inactive,inactive,inactive,inactive,inactive,inactive,–
O=C1O[C@@H]2[C@@H](O)[C@H](O)O[C@@H]2[C@H]1O,inactive,–,–,inactive,inactive,inactive,inactive,inactive,inactive,inactive,inactive,–
CCCCC(CC)COCCC#N (configuration not stated),inactive,–,–,inactive,inactive,inactive,inactive,inactive,inactive,inactive,inactive,–
CC(=O)Nc1ccccc1O,inactive,–,–,inactive,–,inactive,inactive,inactive,inactive,inactive,inactive,20.7 µM (active)
CNCCO,inactive,–,–,inactive,inactive,inactive,inactive,inactive,inactive,inactive,inactive,–
